# Bioassay records from PubChem.
# An excerpt weighted towards active compounds, which were near 19% of everything screened.
# TDP1 cell noCPT – qHTS for Inhibitors of human tyrosyl-DNA phosphodiesterase 1 (TDP1): qHTS in cells in absence of CPT; Potency, µM (series often up to 46.2 µM), for inactives: at the top dose activity change, negative = growth inhibition, actives largely listed as inhibitors; 420,000 tested, 15% active; DT40 Tdp1-/- hTDP1 cells, no CPT, ATP luminescence, 48 h; note: potency is the fitted concentration of half-maximal effect; % is set by controls: 0 for no effect and ±100 for the full control effect; nearly all actives have a fitted effect of over 55% in size
#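 No-CPT arm: Tdp1-/-;hTDP1 DT40 cells (400/well) plus compounds, incubated ≥48 hr at 37 °C. Readout CellTiter-Glo luminescence.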
# TGFb SMAD3 inh – qHTS for Inhibitors of TGF-b | HepG2 CAGA-GFP TGF-b/SMAD3 reporter, GFP fluorescence, 18 h; TGF-beta stimulated, 500 pg/mL final | Potency, µM (titrated, usually from 46.1 µM), inactives show at the top dose activity, negative = inhibition, usual class: inhibitors | 410,000 tested, 1.2% active | AID 588855, 2011; note: potency is the fitted concentration of half-maximal effect; % is set by controls: 0 for no effect and ±100 for the full control effect; nearly all actives have a fitted effect of over 65% in size
#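 Smad-responsive CAGA-GFP expression was quantified in HEPG2 cells exposed to compounds and 500 pg/mL final TGF-beta for 18 h at 37 degrees C; unstimulated wells defined full inhibition.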
# S-ASM inh – Inhibitors of Secretory Acid Sphingomyelinase (S-ASM): qHTS | 340,000 tested, 0.006% active | Sphingomyelin phosphodiesterase (Homo sapiens), P17405 | AID 504937, 2011 | placental ASM, HMU-PC fluorogenic substrate, 60 min | Potency, µM (top dose mostly 57.5 µM), without a hit: at the highest dose activity change, negative = inhibition, most hits filed as inhibitors; note: potency is the fitted concentration of half-maximal effect
# Target sequence (P17405 47-631 limits assumed): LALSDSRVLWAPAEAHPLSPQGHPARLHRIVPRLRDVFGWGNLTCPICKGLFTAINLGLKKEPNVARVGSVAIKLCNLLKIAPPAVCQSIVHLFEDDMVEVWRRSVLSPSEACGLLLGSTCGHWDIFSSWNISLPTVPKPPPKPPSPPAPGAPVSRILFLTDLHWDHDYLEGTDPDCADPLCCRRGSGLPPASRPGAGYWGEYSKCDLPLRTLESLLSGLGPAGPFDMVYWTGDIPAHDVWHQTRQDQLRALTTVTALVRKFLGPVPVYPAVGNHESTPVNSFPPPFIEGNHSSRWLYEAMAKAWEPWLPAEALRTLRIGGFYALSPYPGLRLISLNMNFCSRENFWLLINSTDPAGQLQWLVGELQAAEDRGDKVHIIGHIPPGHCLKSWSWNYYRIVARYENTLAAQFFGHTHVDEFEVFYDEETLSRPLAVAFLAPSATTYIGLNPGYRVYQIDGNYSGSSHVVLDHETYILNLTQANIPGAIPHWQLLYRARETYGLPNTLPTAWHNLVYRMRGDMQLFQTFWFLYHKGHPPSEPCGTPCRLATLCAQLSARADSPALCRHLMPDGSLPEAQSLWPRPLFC
#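 HMU-PC0 cleavage (9 uM final) by human placental ASM, 60 min at 37 °C following 10 min compound exposure at RT; stopped at pH 10, fluorescence Ex 386/Em 447 nm.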
# HepG2 tox – qHTS for Inhibitors of TGF-b: Cytotox Counterscreen | HepG2 CAGA-GFP viability, ATP luminescence, 18 h | Potency, µM (doses to about 46.1 µM), for inactives: at the highest dose activity change, negative = cytotoxicity, most hits filed as cytotoxic | 410,000 tested, 0.76% active | AID 588856, 2011; note: potency is the fitted concentration of half-maximal effect
#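 HepG2 CAGA-GFP cells (1000/well, DMEM with 1% FBS) received compound, then TGF-beta at 500 pg/mL final, and were incubated 18 hours at 37 degrees C. Viability was read by CellTiter-Glo luminescence. Media-only wells were set as complete cell-killing and DMSO as no toxicity.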
# DT40 TDP1 CPT – qHTS for Inhibitors of human tyrosyl-DNA phosphodiesterase 1 (TDP1): qHTS in cells in presence of CPT | chicken DT40 Tdp1-/-;hTDP1 cells + 20 nM CPT, ATP luminescence, 48 h | Potency, µM (doses to about 46.2 µM), inactives show at the top dose activity change, negative = growth inhibition, hits mostly inhibitors | 420,000 tested, 12% active | AID 686979, 2013; note: potency is the fitted concentration of half-maximal effect; % is set by controls: 0 for no effect and ±100 for the full control effect; nearly all actives have a fitted effect of over 55% in size
#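 Cell growth measured by CellTiter-Glo luminescence after a minimum 48 h, 37 C compound exposure with 20 nM CPT in Tdp1-knockout DT40 cells stably expressing hTDP1, seeded 400/well; qHTS titration format.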
# IL-1B inflam inh – qHTS for Inhibitors of Inflammasome Signaling: IL-1-beta AlphaLISA Primary Screen. THP-1 LPS/ATP IL-1B secretion, AlphaLISA, 16 h; stronger effect = lower value. activity change, % at 57.5 µM. 360,000 tested, 4.7% active. AID 743279, 2014; in the data active = activity change below about -50%; inconclusive = mostly about -30% to -49%; note: % is set by controls: 0 for no effect and ±100 for the full control effect
#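 Secreted IL-1B measured by AlphaLISA bead assay after 16 h compound exposure of THP-1 cells; compounds (final up to 57.5 uM) added 1 h before LPS (250 ng/mL) and ATP (1.25 mM) stimulation; lower signal means less secretion.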
# Active calls of the source: *; ? = inconclusive; . = no result shown. Unless noted, calls come from the whole dose curve; as a rule, active = well fitted curve in the direction sought with a large enough effect; inconclusive = small, poorly fitted or top-dose-only effect, or another doubt; inactive = no such curve, though single readings can be large; an effect the other way counts as inactive or inconclusive.
SMILES,TDP1 cell noCPT,TGFb SMAD3 inh,S-ASM inh,HepG2 tox,DT40 TDP1 CPT,IL-1B inflam inh
O=C(Nc1cccs1)Nc1ccc(Br)cc1F,21µM*,11µM*,-3%,-36%,?,.
COc1ccc(C(=O)Nc2ccc3ccccc3n2)c(OC)c1OC,?,-10%,6%,-25%,?,-76*
COc1ccccc1N1CCN(C(=O)c2ccc(-c3nc4ccccc4s3)o2)CC1,16µM*,?,-2%,-47%,23µM*,13
CCOC(=O)N1CCN(C(=O)c2ccc(CNS(=O)(=O)c3ccc(C)cc3)cc2)CC1,-26%,-8%,-1%,9%,-29%,40
COc1ccc(CNC(=O)Cc2c(C)c3cc4c(C)coc4c(C)c3oc2=O)cc1OC,?,-1%,.,-8%,?,.
Cc1cccc(NC(=O)c2ncn3c2C(=O)N(C)CC3)c1,?,-1%,.,-5%,-11%,-21
COC(=O)C(CCSC)NC(=O)c1cc2c(n(-c3ccc(Cl)cc3)c1=O)CCCC2=O (stereo unspecified),-14%,0%,.,-26%,-17%,.
CCOc1ccc(CN(CC)C(=O)Cc2c[nH]c3ccccc23)cc1OC,15µM*,22%,-3%,-2%,?,0
Cc1ccc(C(=O)/C=C/c2cc(Br)cc(Br)c2O)o1,29µM*,18%,-11%,14%,-21%,?
O=C(CNC(=O)c1ccc(Br)o1)Nc1cccc(-c2cnc3ccccc3n2)c1,7.3µM*,?,1%,-25%,?,90
CCOC(=O)C1CN(S(=O)(=O)c2ccc(OC)cc2)c2cc(CC(=O)OC)ccc2O1 (stereo unspecified),-27%,-27%,-1%,-7%,?,16
CC1CCCC(NC(=O)CN2CCN(S(=O)(=O)c3ccc(Br)s3)CC2)C1C (stereo unspecified),18µM*,-17%,-3%,-13%,?,?
Cn1cc(Cl)c(/C(N)=N/OC(=O)c2ccccc2C(F)(F)F)n1,0%,0%,1%,-8%,-14%,-10
Cc1cc(O)c2c(CN3CCN(Cc4ccccc4)CC3)cc(=O)oc2c1,15µM*,?,0%,-29%,?,-19
CC(=O)Nc1ccc(S(=O)(=O)NCCC(=O)Nc2cc(C)ccn2)cc1,-22%,1%,-1%,-19%,-16%,2
COc1cccc(C2(c3cccc(OC)c3)CC2C(=O)Nc2cccc3ccccc23)c1 (stereo unspecified),26µM*,-1%,0%,4%,?,16
O=C(Nc1ccc(Br)cc1)C1CCCN(S(=O)(=O)c2ccc(Br)s2)C1 (stereo unspecified),?,-11%,.,-18%,?,.
CN(CC(=O)Nc1ccccc1Br)C(=O)CCSc1ccc(F)cc1,13µM*,?,-1%,-15%,?,1
O=C(c1ccccc1)N1CCc2cc(CNS(=O)(=O)c3ccc(Cl)s3)ccc21,16µM*,-23%,.,-60%,?,.
COCC(=O)N[C@H]1CC[C@@H](CC(=O)OC)O[C@@H]1CO,4%,.,.,.,2%,35
Cc1ccc(OCCn2c(C)c(/C=N/n3cnnc3)c3ccccc32)cc1,-23%,-13%,-8%,-42%,-18%,-12
Cc1cc(OCc2cc(C(=O)N3CCN(CC4CC4)CC3)no2)cc(C)c1Cl,?,-22%,1%,-7%,?,0
Cc1nc2sc(C)c(C)n2c(=O)c1S(=O)(=O)N1CCN(c2ccccc2F)CC1,?,-2%,.,-3%,-28%,.
S=C(S)O[C@@H]1C[C@@H]2C[C@H]1[C@@H]1CCC[C@H]21,-21%,.,.,.,-30%,.
CCOC(=O)[C@]12CCCC=C1N(Cc1ccco1)C(=O)[C@H](CC(=O)NCc1cccc(C(F)(F)F)c1)C2,18µM*,.,.,.,?,0
SMILES,TDP1 cell noCPT,TGFb SMAD3 inh,S-ASM inh,HepG2 tox,DT40 TDP1 CPT,IL-1B inflam inh
Cc1cccc(OCCCC(=O)O)c1,-13%,-2%,1%,-8%,-5%,28
CC(C)CC(=O)Nc1cc2c3c(c1)C(C)C(=O)N3CCC2 (stereo unspecified),?,-1%,-1%,-15%,30%,28
COc1ccc(CNC(=O)[C@H](C)[C@@H]2C[C@@]2(C)[C@@H](NC(=O)OCc2ccccc2)c2ccccc2)cc1OC,12µM*,-1%,-3%,4%,15µM*,-27
CC1(C(=O)NS(=O)(=O)c2cccc(C#N)c2)CCN1C(=O)CC1CC1 (stereo unspecified),7%,8%,.,10%,17%,14
CCCCN1C(Nc2ccccc2)=NC[C@@H]1Cc1ccccc1,?,-1%,0%,-1%,23µM*,-15
CN(Cc1ccccc1)C(=O)c1ccc(NC(=O)Cc2ccc(NC(=O)C3CCCN(C(=O)C4CCC4)C3)cc2)cc1 (stereo unspecified),?,-4%,0%,6%,-4%,40
COCCCn1c(=N)c(C(=O)NCc2cccnc2)cc2c(=O)n3cc(C)ccc3nc21,3%,0%,.,0%,1%,.
Cc1ccc(C)c(NC(=O)Cn2c(=O)n(Cc3ccco3)c(=O)c3ccc(C(=O)NC4CCCC4)cc32)c1,16µM*,12%,.,-10%,?,.
CN(CCC#N)C(=O)c1cc2c(Cl)nc3ccccc3c2s1,-2%,3%,-2%,-20%,-2%,-13
O=C(/C=C1\NC2(CCCC2)Cc2ccccc21)C(=O)N/N=C/c1ccccc1O,2.1µM*,?,-11%,-36%,3.7µM*,54
O=C(Nc1ccc(F)c(Cl)c1)NC1CC1,-9%,7%,9%,-9%,?,?
CCn1c(=O)c2cc(C(=O)NC(C)C)sc2c2ccccc21,?,1%,0%,-16%,?,0
Cc1cc(NC(=O)c2ccccc2NS(=O)(=O)c2c(C)c(C)cc(C)c2C)no1,?,?,209%,-21%,?,24
CCCCCCc1nc2nc(Cl)c(Cl)nc2[nH]1,8.2µM*,4%,.,4%,18µM*,11
